# Assay results reported in ChEMBL document CHEMBL3988442, “University of Dundee, Small-Polar-MMV Screening Library” (2021).
# For some of these results: Results with a measured potency or affinity are listed apart.
# Assays:
# [1] = biological target: T1, Methionyl-tRNA synthetase, putative (Leishmania donovani (strain BPK282A1)) (UniProt E9BF75); assay: Leishmania donovani Methionine tRNA synthetase (LdMetRS):v7. Dose response assay; assay type: functional; set-up: conc 80 nM, time 150 minutes
# T1 sequence (whole entry): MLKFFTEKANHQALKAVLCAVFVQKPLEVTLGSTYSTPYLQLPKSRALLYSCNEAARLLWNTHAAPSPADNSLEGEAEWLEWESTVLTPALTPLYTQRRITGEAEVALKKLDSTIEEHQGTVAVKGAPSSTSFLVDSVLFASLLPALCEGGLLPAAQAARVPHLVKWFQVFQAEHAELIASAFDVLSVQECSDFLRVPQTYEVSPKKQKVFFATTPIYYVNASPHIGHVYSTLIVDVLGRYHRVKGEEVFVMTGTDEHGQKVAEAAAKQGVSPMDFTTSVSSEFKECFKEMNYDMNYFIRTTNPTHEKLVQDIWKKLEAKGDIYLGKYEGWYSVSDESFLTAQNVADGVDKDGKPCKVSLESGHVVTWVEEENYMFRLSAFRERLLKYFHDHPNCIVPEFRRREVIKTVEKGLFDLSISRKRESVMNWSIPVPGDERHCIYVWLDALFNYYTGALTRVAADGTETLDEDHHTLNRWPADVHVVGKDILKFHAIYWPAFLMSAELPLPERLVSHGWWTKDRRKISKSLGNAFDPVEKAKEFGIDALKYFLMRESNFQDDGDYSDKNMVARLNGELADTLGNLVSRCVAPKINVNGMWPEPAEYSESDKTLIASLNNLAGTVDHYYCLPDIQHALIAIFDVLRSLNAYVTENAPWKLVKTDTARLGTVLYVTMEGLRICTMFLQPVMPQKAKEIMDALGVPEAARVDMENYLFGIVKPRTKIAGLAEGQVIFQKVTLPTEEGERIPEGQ
# [2] = biological target: Protein translocase subunit SecA (Escherichia coli (strain K12)) (UniProt P10408); assay: Assay to Identify E. coli SecA ATPase Inhibitors; assay type: functional; set-up: scale not given: direction of the effect not stated beside the values; settings: 30 µM
# Sequence of Protein translocase subunit SecA (Escherichia coli (strain K12)) (P10408 whole entry): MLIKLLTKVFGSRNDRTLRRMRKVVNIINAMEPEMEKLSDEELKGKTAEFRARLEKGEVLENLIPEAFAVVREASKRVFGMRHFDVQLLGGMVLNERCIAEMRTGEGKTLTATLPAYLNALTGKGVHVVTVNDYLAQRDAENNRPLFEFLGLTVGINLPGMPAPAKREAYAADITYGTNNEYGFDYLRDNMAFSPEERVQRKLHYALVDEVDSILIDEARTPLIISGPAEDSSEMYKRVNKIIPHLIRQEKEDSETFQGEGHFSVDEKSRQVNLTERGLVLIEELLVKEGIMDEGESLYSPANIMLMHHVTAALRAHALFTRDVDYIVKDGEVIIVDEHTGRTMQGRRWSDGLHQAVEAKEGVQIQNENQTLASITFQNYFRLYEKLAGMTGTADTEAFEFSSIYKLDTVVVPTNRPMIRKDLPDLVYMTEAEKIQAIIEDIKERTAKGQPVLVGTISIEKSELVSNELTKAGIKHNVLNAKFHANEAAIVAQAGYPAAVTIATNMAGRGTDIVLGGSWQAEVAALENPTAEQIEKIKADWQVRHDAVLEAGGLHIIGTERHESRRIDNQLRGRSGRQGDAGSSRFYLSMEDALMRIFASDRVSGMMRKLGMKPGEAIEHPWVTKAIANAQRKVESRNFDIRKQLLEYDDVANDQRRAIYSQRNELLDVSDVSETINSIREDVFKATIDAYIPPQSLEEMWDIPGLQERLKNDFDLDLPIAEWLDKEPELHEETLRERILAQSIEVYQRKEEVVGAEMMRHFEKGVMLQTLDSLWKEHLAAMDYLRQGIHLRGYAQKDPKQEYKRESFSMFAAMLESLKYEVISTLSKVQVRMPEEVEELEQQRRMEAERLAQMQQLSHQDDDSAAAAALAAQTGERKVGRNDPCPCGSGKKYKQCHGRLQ
# [3] = biological target: T2, Ubiquitin-activating enzyme e1, putative (Leishmania donovani (strain BPK282A1)) (UniProt E9BSI1); assay: Leishmania donovani Ubiquitin Activating Enzyme (LdE1); assay type: functional; set-up: scale not given: direction of the effect not stated beside the values; settings: 30 µM
# T2 sequence (whole entry): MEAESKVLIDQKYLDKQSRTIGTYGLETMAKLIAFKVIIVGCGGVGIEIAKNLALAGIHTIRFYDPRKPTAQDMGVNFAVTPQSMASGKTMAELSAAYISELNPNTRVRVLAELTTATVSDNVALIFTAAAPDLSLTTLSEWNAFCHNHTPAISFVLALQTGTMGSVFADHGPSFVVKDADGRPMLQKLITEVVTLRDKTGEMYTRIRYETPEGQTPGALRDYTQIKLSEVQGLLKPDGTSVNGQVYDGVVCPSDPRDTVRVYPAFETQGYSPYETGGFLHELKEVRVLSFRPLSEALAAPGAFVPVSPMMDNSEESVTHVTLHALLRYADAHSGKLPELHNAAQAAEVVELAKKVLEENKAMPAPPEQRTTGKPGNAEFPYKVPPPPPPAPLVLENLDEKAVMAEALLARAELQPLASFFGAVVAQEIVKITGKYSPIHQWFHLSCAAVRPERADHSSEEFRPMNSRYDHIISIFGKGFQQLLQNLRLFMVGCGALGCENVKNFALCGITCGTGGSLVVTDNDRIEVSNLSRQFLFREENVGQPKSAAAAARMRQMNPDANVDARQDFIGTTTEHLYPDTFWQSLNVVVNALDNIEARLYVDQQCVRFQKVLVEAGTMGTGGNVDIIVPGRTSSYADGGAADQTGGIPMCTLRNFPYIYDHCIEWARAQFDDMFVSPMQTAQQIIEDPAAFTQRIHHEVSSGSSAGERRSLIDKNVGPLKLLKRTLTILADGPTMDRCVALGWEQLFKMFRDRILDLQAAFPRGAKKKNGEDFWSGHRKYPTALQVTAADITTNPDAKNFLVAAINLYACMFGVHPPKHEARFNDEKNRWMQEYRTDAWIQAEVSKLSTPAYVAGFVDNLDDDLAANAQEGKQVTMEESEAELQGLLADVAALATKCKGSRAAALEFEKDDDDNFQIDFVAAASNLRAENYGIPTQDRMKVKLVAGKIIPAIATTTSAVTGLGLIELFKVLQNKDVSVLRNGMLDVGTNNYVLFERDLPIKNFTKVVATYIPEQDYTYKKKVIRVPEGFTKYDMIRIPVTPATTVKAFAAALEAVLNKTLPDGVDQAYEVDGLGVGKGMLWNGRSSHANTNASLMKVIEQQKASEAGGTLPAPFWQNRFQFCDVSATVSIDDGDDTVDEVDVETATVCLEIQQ
# [4] = biological target: AMP-activated protein kinase, AMPK (Homo sapiens) (UniProt P54646+O43741+P54619+Q9UGJ0+Q9Y478+Q13131+Q9UGI9); assay: AMP-dependent Kinase enzyme assay. An in vitro enzyme assay that detects ADP turnover that is directly proportional to AMPK activity. This uses naive AMPK that is activated during the assay with MK-8722; assay type: functional; set-up: scale not given: direction of the effect not stated beside the values; settings: 30 µM
# [5] = biological target: Sialic acid-binding Ig-like lectin 9 (Homo sapiens) (UniProt Q9Y336); assay: Hs-Siglec9 ALPHAscreen SOP 20170721; set-up: scale not given: direction of the effect not stated beside the values; settings: 10 µM
# Sequence of Sialic acid-binding Ig-like lectin 9 (Homo sapiens) (Q9Y336 whole entry): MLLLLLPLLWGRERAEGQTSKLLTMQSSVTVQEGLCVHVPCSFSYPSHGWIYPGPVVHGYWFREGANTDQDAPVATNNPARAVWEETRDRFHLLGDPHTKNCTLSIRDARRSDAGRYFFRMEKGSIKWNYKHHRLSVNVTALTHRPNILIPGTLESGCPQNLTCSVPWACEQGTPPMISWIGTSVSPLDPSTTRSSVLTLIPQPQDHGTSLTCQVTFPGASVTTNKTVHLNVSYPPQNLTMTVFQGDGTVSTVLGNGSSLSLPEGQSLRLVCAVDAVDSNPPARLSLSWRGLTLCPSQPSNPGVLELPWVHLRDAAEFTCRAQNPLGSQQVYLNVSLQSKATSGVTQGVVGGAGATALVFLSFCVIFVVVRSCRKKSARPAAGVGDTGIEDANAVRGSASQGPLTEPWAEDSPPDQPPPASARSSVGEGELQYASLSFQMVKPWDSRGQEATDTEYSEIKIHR
# Trypanosoma cruzi = assay: Trypanosoma cruzi phosphomannomutase and mannose-1-phosphate guanylyltransferase assay; assay type: functional; set-up: scale not given: direction of the effect not stated beside the values; settings: 10 µM
# [6] = biological target: T3, Arginase-2, mitochondrial (Homo sapiens) (UniProt P78540); assay: in vitro enzyme assay to detect the production of urea directly proportional to the activity of Arginase II; assay type: functional; set-up: scale not given: in the data most compounds retested in dose-response had high values; settings: 33.3 µM
# T3 sequence (whole entry): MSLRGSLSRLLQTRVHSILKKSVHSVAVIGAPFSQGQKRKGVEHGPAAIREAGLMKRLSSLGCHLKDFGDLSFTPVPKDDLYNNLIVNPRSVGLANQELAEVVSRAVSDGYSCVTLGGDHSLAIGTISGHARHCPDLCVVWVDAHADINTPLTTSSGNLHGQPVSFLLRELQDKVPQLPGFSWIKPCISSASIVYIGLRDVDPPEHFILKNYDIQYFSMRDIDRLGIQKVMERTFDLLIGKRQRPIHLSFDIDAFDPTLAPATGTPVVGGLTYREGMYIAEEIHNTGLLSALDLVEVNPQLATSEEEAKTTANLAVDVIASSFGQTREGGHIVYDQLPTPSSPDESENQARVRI
# [7] = biological target: T4, Proteasome subunit beta (Trypanosoma cruzi) (UniProt O96673); assay: Trypanosoma cruzi proteasome chymotrypsin-like activity (TcProtChymo) assay.; assay type: functional; set-up: scale not given: in the data most compounds retested in dose-response had high values; settings: 9.37 µM
# T4 sequence (whole entry): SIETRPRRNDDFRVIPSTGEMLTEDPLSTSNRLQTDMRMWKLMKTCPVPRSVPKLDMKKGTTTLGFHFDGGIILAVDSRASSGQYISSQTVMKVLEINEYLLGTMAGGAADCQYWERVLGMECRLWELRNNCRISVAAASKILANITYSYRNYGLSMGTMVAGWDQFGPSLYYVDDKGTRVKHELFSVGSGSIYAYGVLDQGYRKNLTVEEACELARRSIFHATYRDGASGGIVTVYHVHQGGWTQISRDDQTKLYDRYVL
# Homo sapiens = species on record: Homo sapiens; assay: To identify inhibition of the IFN signalling (Jak-Stat) pathway via expression of an eGFP reporter gene under the control of an IFN-stimulated response element (ISRE) containing MxA promoter.; assay type: functional; set-up: scale not given: direction of the effect not stated beside the values; settings: 30 µM
# [8] = biological target: T5, Tyrosyl-tRNA synthetase, putative (Trypanosoma cruzi (strain CL Brener)) (UniProt Q4DSP6); assay: Trypanosoma cruzi tyrosyl tRNA synthetase (TcYRS) _High Tyrosine SOP; assay type: functional; set-up: scale not given: in the data most compounds retested in dose-response had high values; settings: 30 µM
# T5 sequence (whole entry): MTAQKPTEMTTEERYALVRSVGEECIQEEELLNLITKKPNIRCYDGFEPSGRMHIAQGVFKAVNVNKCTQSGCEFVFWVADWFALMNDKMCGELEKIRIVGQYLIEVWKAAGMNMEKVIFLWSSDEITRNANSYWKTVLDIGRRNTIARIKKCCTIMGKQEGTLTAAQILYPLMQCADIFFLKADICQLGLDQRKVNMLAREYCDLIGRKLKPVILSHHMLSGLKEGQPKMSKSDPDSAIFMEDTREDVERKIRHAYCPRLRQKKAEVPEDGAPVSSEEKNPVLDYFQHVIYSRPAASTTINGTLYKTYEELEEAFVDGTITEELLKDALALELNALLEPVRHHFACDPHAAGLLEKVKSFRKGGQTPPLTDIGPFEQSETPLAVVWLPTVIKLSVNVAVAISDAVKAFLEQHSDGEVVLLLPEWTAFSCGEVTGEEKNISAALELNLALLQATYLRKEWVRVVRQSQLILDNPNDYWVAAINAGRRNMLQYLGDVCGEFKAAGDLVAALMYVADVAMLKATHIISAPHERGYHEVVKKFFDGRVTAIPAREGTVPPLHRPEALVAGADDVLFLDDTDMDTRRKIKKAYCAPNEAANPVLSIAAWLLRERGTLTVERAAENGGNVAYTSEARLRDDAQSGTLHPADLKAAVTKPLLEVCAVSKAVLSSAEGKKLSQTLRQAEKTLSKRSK
# [9] = biological target: T5, Tyrosyl-tRNA synthetase, putative (Trypanosoma cruzi (strain CL Brener)); assay: Trypanosoma cruzi tyrosyl tRNA synthetase (TcYRS) SOP; assay type: functional; set-up: scale not given: direction of the effect not stated beside the values; settings: 30 µM
# [10] = biological target: Chromo domain-containing protein 1 (Saccharomyces cerevisiae (strain ATCC 204508 / S288c) (Baker's yeast)) (UniProt P32657); assay: ScCHD-1 Enzyme Inhibition Assay; assay type: functional; set-up: scale not given: in the data most compounds retested in dose-response had high values; settings: 30 µM
# Sequence of Chromo domain-containing protein 1 (Saccharomyces cerevisiae (strain ATCC 204508 / S288c) (Baker's yeast)) (P32657 whole entry, the tested form may be a part): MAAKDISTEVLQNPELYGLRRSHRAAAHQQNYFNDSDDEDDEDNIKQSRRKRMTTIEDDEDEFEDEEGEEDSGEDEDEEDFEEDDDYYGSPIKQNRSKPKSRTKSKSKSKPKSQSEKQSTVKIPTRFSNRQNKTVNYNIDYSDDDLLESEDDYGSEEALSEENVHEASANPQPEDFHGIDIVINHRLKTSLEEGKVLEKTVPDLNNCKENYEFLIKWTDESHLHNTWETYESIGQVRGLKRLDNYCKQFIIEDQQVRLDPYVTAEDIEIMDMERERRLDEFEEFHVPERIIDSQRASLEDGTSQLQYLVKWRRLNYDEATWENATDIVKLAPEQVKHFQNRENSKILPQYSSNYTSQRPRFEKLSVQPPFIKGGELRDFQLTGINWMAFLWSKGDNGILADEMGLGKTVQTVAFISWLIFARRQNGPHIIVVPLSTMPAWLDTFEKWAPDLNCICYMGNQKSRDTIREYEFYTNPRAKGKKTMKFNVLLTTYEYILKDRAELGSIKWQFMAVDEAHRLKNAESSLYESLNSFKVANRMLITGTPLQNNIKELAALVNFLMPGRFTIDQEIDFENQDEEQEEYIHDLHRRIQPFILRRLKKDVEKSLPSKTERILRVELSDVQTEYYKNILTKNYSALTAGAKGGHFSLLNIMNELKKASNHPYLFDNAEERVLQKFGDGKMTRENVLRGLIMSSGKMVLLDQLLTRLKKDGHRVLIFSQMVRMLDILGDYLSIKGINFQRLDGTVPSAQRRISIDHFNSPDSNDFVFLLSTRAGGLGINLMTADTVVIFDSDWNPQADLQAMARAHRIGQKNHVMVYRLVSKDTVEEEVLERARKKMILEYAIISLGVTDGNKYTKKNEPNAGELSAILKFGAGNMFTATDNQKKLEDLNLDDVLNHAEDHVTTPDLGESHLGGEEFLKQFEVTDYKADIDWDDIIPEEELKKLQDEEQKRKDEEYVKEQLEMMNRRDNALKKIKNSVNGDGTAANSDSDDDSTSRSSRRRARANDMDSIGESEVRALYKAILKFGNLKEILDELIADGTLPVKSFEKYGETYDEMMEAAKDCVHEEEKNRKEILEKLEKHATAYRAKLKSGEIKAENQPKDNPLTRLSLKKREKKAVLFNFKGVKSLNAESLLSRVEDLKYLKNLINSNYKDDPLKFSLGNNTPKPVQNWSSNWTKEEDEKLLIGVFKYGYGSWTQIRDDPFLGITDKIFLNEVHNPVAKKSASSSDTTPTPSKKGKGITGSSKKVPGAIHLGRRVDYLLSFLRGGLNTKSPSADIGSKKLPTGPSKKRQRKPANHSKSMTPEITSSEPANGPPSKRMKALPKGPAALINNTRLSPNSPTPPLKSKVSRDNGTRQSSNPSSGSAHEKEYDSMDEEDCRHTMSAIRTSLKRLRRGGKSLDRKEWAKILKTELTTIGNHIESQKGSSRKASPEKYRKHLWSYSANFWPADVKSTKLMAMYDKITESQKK
smiles,measurement,setting,value
Cc1nc(N2CCCCC2)ncc1-c1cc(O)[nH]n1,PXC50,[1]; MAX_EFFECT 13.62007168,< 4
same,PXC50,[1]; MAX_EFFECT 16.42743222,< 4
same,PXC50,[1]; MAX_EFFECT 31.28598848,< 4
same,PXC50,[1]; MAX_EFFECT 33.33333333,< 4
same,PXC50,[1]; MAX_EFFECT 39.9339934,< 4
same,Percent Effect,[2],-5.23%
same,Percent Effect,[3],1.33%
same,Percent Effect,[4],13%
same,Percent Effect,[5],8.28%
same,Percent Effect,Trypanosoma cruzi,1.18%
same,Percent Effect,[6],-8.28%
same,Percent Effect,[7],6.65%
same,Percent Effect,Homo sapiens,-20%
same,Percent Effect,[8],5.29%
same,Percent Effect,[9],7.69%
same,Percent Effect,[10],-1.87%
CN(CC1CC1)c1ccc2ccc(C(=O)NCCc3ccccc3)cn12,PXC50,"[1]; BOTTOM 0.351029795, HILLSLOPE 1.115089004, MAX_EFFECT 62.13151927, TOP 107.5835515",4.12
same,PXC50,"[1]; BOTTOM 1.92078188, HILLSLOPE 1.430695014, MAX_EFFECT 75.69444444, TOP 86.56449287",4.61
same,PXC50,"[1]; BOTTOM 2.657056439, HILLSLOPE 1.351512964, MAX_EFFECT 68.11091854, TOP 100.0",4.19
same,PXC50,"[1]; BOTTOM -1.049582542, HILLSLOPE 1.242411624, MAX_EFFECT 75.16778523, TOP 98.82108854",4.43
same,PXC50,[1]; MAX_EFFECT 50.8411215,< 4
CC(C)c1nc(CNC2CCCN(c3cccnn3)C2)no1 (stereo unspecified),PXC50,"[1]; BOTTOM -4.804668592, HILLSLOPE 1.43236327, MAX_EFFECT 76.8115942, TOP 100.0",4.38
same,PXC50,"[1]; BOTTOM -10.26857321, HILLSLOPE 1.286287287, MAX_EFFECT 68.70748299, TOP 100.0",4.3
same,PXC50,[1]; MAX_EFFECT 0.790513834,< 4
same,PXC50,[1]; MAX_EFFECT 4.444444444,< 4
same,PXC50,[1]; MAX_EFFECT 61.12084063,< 4
CC(C)C[C@H](N)COc1cccc(F)c1Oc1cccc(Cl)c1,PXC50,"[1]; BOTTOM 6.91310013, HILLSLOPE 1.495350679, MAX_EFFECT 83.36221837, TOP 100.0",4.36
same,PXC50,"[1]; BOTTOM 8.664927698, HILLSLOPE 1.748800753, MAX_EFFECT 77.85234899, TOP 95.40759793",4.33
same,PXC50,"[1]; BOTTOM 9.147353303, HILLSLOPE 1.551603339, MAX_EFFECT 81.25, TOP 100.0",4.34
same,PXC50,"[1]; BOTTOM -0.863158235, HILLSLOPE 2.70922767, MAX_EFFECT 71.29186603, TOP 83.59060963",4.29
same,PXC50,"[1]; BOTTOM -4.44021311, HILLSLOPE 1.559741226, MAX_EFFECT 77.3512476, TOP 100.0",4.35
